Where two headings read alike, the source gives them in different places. The whole screen tested about 13,000 compounds, of which about 3,200 (25%) showed an effect of 50% or more. Some of the results follow.
Test system: P. falciparum stage V gametocytes
Design: BacTiter-Glo ATP luminescence viability of purified stage V gametocytes in 384-well plates, per cent inhibition versus DMSO
Conditions: 48 h, 5 µM, inhibitor

Structure (SMILES) | % Inhibition [%] | % Inhibition (% Inhibition) [%]
CN1CCN(CCCN(Cc2ccc(-c3cccc(CNC4CCCC4)c3)cc2)C(=O)Nc2ccccc2)CC1 [TCMDC-140605] | 107.6 | 
CCN(CC)CCN(Cc1ccc(-c2ccc(C(F)(F)F)cc2)cc1)C(=O)Cn1c(CCc2c(F)ccc(F)c2F)nc(=O)c2ccccc21 [TCMDC-140953] | 67.68 | 
O=C1C2=C(Nc3ccccc3SC2c2cccs2)c2ccccc21 (stereo not drawn) [TCMDC-124060] | -4.275 | 
CCCn1c(Sc2ccc(C#N)c([N+](=O)[O-])c2)nnc1-c1cc(OC)cc(OC)c1 [TCMDC-135577] | 43.88 | 
Cc1ccc(-n2nc(C)c3c2NC(=O)CSC3c2ccsc2)cc1 (stereo not drawn) [TCMDC-124763] | 18.54 | 
C[C@H](NC(=O)c1c(CN2CCC(N3CCCCC3=O)CC2)c(-c2cccs2)nc2ccccc12)C1CCCCC1 [TCMDC-141620] | -63.06 | 
Cc1c(Cl)cccc1S(=O)(=O)Nc1cccc(CCN2CCC(N3CCCCC3)CC2)c1 [TCMDC-134064] | 56.09 | 
CN1CCc2cc(CN3CC4(C)CC3CC(C)(C)C4)c(O)cc2C(c2ccccc2)C1 (stereo not drawn) [TCMDC-131903] | -50.67 | 
O=C(Nc1cccc(-c2ccc(-c3nc4ccccc4[nH]3)cc2)c1)c1cccnc1 [TCMDC-136924] | -5.994 | 
O=S(=O)(Nc1cc2c(cc1OCc1ccccc1)CCN(C1CCC1)CC2)c1ccc(-c2ccc(Cl)cc2)cc1 [TCMDC-136027] | -11.35 | 
O=C(Nc1nc(-c2ccccn2)cs1)c1ccccc1COc1ccccc1 [TCMDC-125336] | 64.14 | 
c1ccc(Oc2ccc(Nc3ccnc(Nc4cccc(CNCCCN5CCOCC5)c4)n3)cc2)cc1 [TCMDC-138615] | 95.32 | 
Cc1cccc(CNc2nccc3[nH]c4ccccc4c23)c1 [TCMDC-136334] | -2.626 | 
COc1cc(NC(=O)c2ccc(-c3ccccc3)cc2)ccc1OCCCN1CCC(c2ccccc2)CC1 [TCMDC-141370] | -49.11 | 
Fc1ccc2nc(-c3ccc(-c4cccc(CN5CCN(CCN6CCOCC6)CC5)c4)cc3)[nH]c2c1 [TCMDC-133936] | -11.53 | 
CN1CCN(c2ccnc3cc4c(cc23)N(C(=O)Nc2ccc(-c3ccncc3)c3ccccc23)CC4)CC1 [TCMDC-139371] | 4.895 | 
CCCCc1cc(NCC)nc(Nc2ccc(F)cc2)n1 [TCMDC-134009] | 8.286 | 
Cc1cccc2[nH]c(-c3ccc(-c4ccc(CNCc5ccccc5)cc4)cc3)nc12 [TCMDC-132701] | -18.64 | 
NS(=O)(=O)CCc1cccc(Nc2nccc(-c3c(-c4cccc(NC(=O)c5c(F)cccc5F)c4)nn4ccccc34)n2)c1 [TCMDC-135791] | -73.1 | 
O=C(O)C(F)(F)F.OC1CCCN(Cc2ccc(-c3ccc(-c4nc5cc(F)ccc5[nH]4)cc3)cc2)C1 (stereo not drawn) [TCMDC-133833] | -10.21 | 
O=C(/C=C/c1ccc(C(F)(F)F)cc1)NC1CCC(CN2CCC(c3c[nH]c4ccccc34)CC2)CC1 (stereo not drawn) [TCMDC-139768] |  | 87.3
CC1CN(c2cc(=O)n(Cc3cccc(NC(=O)Nc4ccc(-c5ccccc5)cc4)c3)cn2)CC(C)N1 (stereo not drawn) [TCMDC-133365] | -7.987 | 

Structure (SMILES) | % Inhibition [%] | % Inhibition (% Inhibition) [%]
Nc1nc2c(ncn2OC[C@H]2COP(=O)(O)CO2)c(=O)[nH]1 [TCMDC-131638] | 1.746 | 
COc1ccc2ccccc2c1CCCCN1CCN(CC(c2ccc(F)cc2)N2CCN(C(C)C)CC2)CC1 (stereo not drawn) [TCMDC-134847] | 46.9 | 
CC(C)CC1(C(=O)OC(C)(C)C)CC(C(=O)OC(C)(C)C)C(c2cccs2)N1C(=O)c1ccc(C(C)(C)C)cc1 (stereo not drawn) [TCMDC-138807] | 77.31 | 
COc1ccc2nccc([C@@H](O)CN3CCC(NCc4ccc5cccc(O)c5n4)CC3)c2n1 [TCMDC-140748] | 43.79 | 
COC(=O)c1ccc(CC(C)NCC(O)c2ccccc2Cl)cc1 (stereo not drawn) [TCMDC-131422] | 7.207 | 
O=C(NCc1cccc(F)c1)Nc1ccc(-c2cccc(-c3nc4ccccc4[nH]3)c2)cc1 [TCMDC-133297] | 6.044 | 
Cc1nc2ccccc2n1C1CC2CCC(C1)N2Cc1nccn1-c1ccccc1 (stereo not drawn) [TCMDC-134167] | -3.664 | 
CCn1cc(CN2CCCC(C(=O)Nc3ccc(-c4nc5ccccc5[nH]4)cc3)C2)c(C)n1 (stereo not drawn) [TCMDC-124673] | -63.8 | 
CC(C)(C)c1ccc(CNC(=O)c2cc(CNC3CCNC3)ccc2O)cc1 (stereo not drawn) [TCMDC-140761] | 47.42 | 
Cc1[nH]c2ccc(-c3ccc(N(C)C)cc3)cc2c(=O)c1Cl [TCMDC-136188] | 61.07 | 
Cc1cccc2nc(-c3ccc(-c4cccc(CN5CCN(c6ccc(C#N)cn6)CC5)c4)s3)[nH]c12.O=C(O)C(F)(F)F [TCMDC-133111] | -25.75 | 
CN(C)c1ccc(CN2CCC(NC(=O)c3ccc(-c4cccc(F)c4)s3)CC2)cc1 [TCMDC-134327] | -0.6628 | 
CCNc1cc(C)nc(Nc2ccc(NC(=O)c3ccccc3Br)cc2)n1 [TCMDC-124985] | 22.04 | 
Cc1nc2sccn2c1C(=O)NCCc1ccccc1Cl [TCMDC-136538] | 1.524 | 
CNC(=O)c1ccc2nc(C3CC3)n(CC3CCN(S(=O)(=O)c4cccc(Cl)c4)CC3)c2c1 [TCMDC-136189] | 88.15 | 
CCc1ccc(O)c(-c2cc(C(=O)Nc3ccc(OC)c(Cl)c3)[nH]n2)c1 [TCMDC-125072] | 5.954 | 
CC(C)C[C@H](NC(=O)c1ccc(F)cc1)C(=O)N[C@H](/C=N/NC(=O)c1ccccc1)CCc1ccccc1 [TCMDC-135680] | -1.54 | 
O=C(Nc1ccc(OC(F)(F)F)cc1)NC1CCN(c2ccnc3ccccc23)C1 (stereo not drawn) [TCMDC-133583] | -30.46 | 
O=C(/C=C/c1ccc(C(F)(F)F)cc1)NCCCCCN1CCC(c2c[nH]c3ccccc23)CC1 [TCMDC-139209] | 23.24 | 
COc1ccc(-c2ccc(NC(=O)c3ccc(C#N)cc3)cc2)cc1CN1CCCC1 [TCMDC-132519] | 46.41 | 
N=C1c2ccccc2CN1CC(=O)c1ccc(Cl)c(Cl)c1 [TCMDC-123783] | -26.95 | 
CCc1c(C)nc2nc(Cc3cccc(F)c3)nn2c1N1CCN(c2ccccn2)CC1 [TCMDC-124593] | 5.465 | 

Structure (SMILES) | % Inhibition [%] | % Inhibition (% Inhibition) [%]
COc1ccccc1CCNc1nc(C)cc(N[C@@H](Cc2ccccc2)C(=O)NCCc2ccccc2)n1 [TCMDC-134803] | 83.15 | 
CN(C)C(CNC(=O)c1cc(-c2ccncc2)c(-c2ccc(NC(=O)Nc3cccc(F)c3)cc2)o1)c1ccccc1 (stereo not drawn) [TCMDC-135782] | 6.274 | 
O=C(Nc1cccc(C(F)(F)F)c1)c1ccc(S(=O)(=O)NCC2CCN(CC3CCCCC3)CC2)cc1 [TCMDC-132776] | 87.8 | 
COc1ccc(C2CC(=O)C3=C(C2)NC(C)=C(C(=O)OC(C)C)C3c2ccc(O)cc2)cc1OC (stereo not drawn) [TCMDC-125633] | 43.1 | 
O=C(Cc1cccnc1)Nc1cccc(-c2cccc(-c3nc4ccc(C(F)(F)F)cc4[nH]3)c2)c1 [TCMDC-136815] | 21.33 | 
O=C(/C=C/c1ccc(Cl)c(Cl)c1)NCCCCCCN1CCCN(C(=O)Nc2cc(Cl)cc(Cl)c2)CC1 [TCMDC-135936] | -15.47 | 
O=C(/C=C/c1ccc(C(F)(F)F)cc1)NC1CCC(CN2CCC(c3c[nH]c4ccccc34)CC2)CC1 (stereo not drawn) [TCMDC-139758] |  | 96.79
CN1CCN(c2cccc(-c3nnc(-c4ccc(OCC(=O)NCc5ccc(C(F)(F)F)cc5)c([N+](=O)[O-])c4)o3)c2)CC1 [TCMDC-134942] | 2.294 | 
COc1ccc(CN(C)CCCCc2ccc(NC(=O)COc3cccc4sc5ccccc5c(=O)c34)cc2)cc1OC [TCMDC-131960] | 103.7 | 
COc1ccc2c(Nc3ccc(N4CCN(C)CC4)cc3)cc(C)nc2c1 [TCMDC-123914] | 63.09 | 
COc1cccc2sc(N3CCN(C(=O)c4ccc([N+](=O)[O-])o4)CC3)nc12 [TCMDC-125150] | 57.22 | 
Cc1cc(Nc2cccc(C(F)(F)F)c2)nc(N)n1 [TCMDC-124264] | 7.363 | 
Cc1[nH]c(C)c(-c2ccc(Oc3ccc(Cl)cc3Cl)cc2)c(=O)c1Br [TCMDC-137533] | 62.65 | 
Cc1ccc(Cn2c(N3CCC(C(=O)NCc4cccs4)CC3)nc3ccccc32)cc1 [TCMDC-124400] | 16.64 | 
CS(=O)(=O)NCCCNCc1cccc(-c2ccc(-c3nc4ccc(C(F)(F)F)cc4[nH]3)cc2)c1 [TCMDC-133079] | -16.43 | 
O=C(Nc1cccc(CN2CCN(Cc3ccc(O)cc3)CC2)c1)c1ccc(Cl)c(Cl)c1 [TCMDC-134619] | -11.77 | 
Cc1nc(N)nc(N)c1-c1cccc(Cl)c1 [TCMDC-137375] | 13.21 | 
COc1cc(OC)c2c(c1Cl)O[C@]1(C2=O)C(=O)C(Cc2ccccc2)(Cc2ccccc2)C(=O)C[C@H]1C [TCMDC-131804] | 9.09 | 
CN1CCN(Cc2cccc(-c3ccc4c(Nc5ccc(Oc6ccccc6)cc5)ccnc4c3)c2)CC1 [TCMDC-138476] | 95.08 | 
CC(Cc1ccc(Cl)cc1)Nc1nc(NC2CCCC2)nc(N2CCC(C#N)(c3ccccc3)CC2)n1 (stereo not drawn) [TCMDC-139928] | -79.71 | 
Cc1c(Cc2ccc(C(C)C)cc2)cnc2nc(N)nc(N)c12 [TCMDC-138044] | 4.775 | 
O=C(c1cccc(-c2ccc(-c3nc4cc(C(F)(F)F)ccc4[nH]3)cc2)c1)N1CCCCC1CN1CCC(O)C1 (stereo not drawn) [TCMDC-132345] | -7.323 | 

Source: article PMC4552634, “A New Set of Chemical Starting Points with Plasmodium falciparum Transmission-Blocking Potential for Antimalarial Drug Discovery” (PLoS ONE, 2015)
